Calls of active or inactive are those of the source.

A short description of experiment [1]: compound effects on differentiated 3T3-L1 adipocyte viability – cell-based, 3T3-L1 adipocytes, calcein-AM fluorescence, 48 h, basal, profiling panel (AID 1163). To be noted: 3T3-L1 adipocytes viability, higher = more signal.
Experiment [2] in a line: compound effects on hepatocellular carcinoma cell viability – HepG2, calcein-AM fluorescence, 48 h, basal, profiling panel (AID 1164). To be noted: higher = more signal.
A short description of experiment [3]: compound effects on multiple myeloma cell viability – MM1S, calcein-AM fluorescence, 48 h, basal, profiling panel (AID 1165).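 Note: viability of MM1S multiple myeloma cells under basal unstimulated conditions.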 To be noted: higher = more signal.
Experiment [4] in a line: calcein-AM signal in unstimulated myeloma cells – cell-based, calcein-AM fluorescence, 48 h, PK04 Diversity Set, profiling panel (AID 1166).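 Note: cells grown under basal conditions without added stimulus.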 To be noted: RPMI8226 myeloma viability, higher = more signal.
A short description of experiment [5]: JC-1 mitochondrial signal, unstimulated HepG2 cells – cell-based, JC-1 fluorescence, 24 h, 100 nL compound, profiling panel (AID 1167). To be noted: HepG2 mitochondrial potential, higher = more signal.
Experiment [6] can be described thus: JC-1 mitochondrial signal, unstimulated adipocytes – cell-based, JC-1 fluorescence, 3T3-L1 adipocytes, 24 h, 100 nL compound, profiling panel (AID 1168). To be noted: JC-1 mitochondrial fluorescence, higher = more signal, called active from +8 up or from −8 down.
Experiment [7] can be described thus: JC-1 mitochondrial signal, unstimulated myeloma cells – cell-based, JC-1 fluorescence, RPMI8226, 24 h, 100 nL compound, profiling panel (AID 1169). To be noted: JC-1 mitochondrial potential fluorescence, higher = more signal.
A short description of experiment [8]: JC-1 mitochondrial signal, unstimulated MM1S myeloma – cell-based, JC-1 fluorescence, 24 h, 100 nL compound, profiling panel (AID 1170). To be noted: MM1S mitochondrial potential, higher = more signal.
A short description of experiment [9]: resazurin metabolic signal in A549 cells – cell-based, resazurin fluorescence, 24 h, PK04 Diversity Set, profiling panel (AID 1171). To be noted: A549 viability, higher = more signal, called active from +8 up or from −8 down. On the technique in general: The colour change of resazurin is a common sign of viable cells or microbes.
Experiment [10] can be described thus: resazurin metabolic signal in HepG2 cells – cell-based, resazurin fluorescence, 24 h, PK04 Diversity Set, profiling panel (AID 1172). To be noted: HepG2 viability, higher = more signal.
The nature of experiment [11]: budding yeast growth changes without added modifier – OD600, strain BY4716, 24 h, basal condition, primary screen (AID 1173). To be noted: S. cerevisiae BY4716 growth, OD600, 24 h; higher = more signal, called active from +8 up or from −8 down.
The nature of experiment [12]: viability profiling in MM1S myeloma cells – cell-based, resazurin fluorescence, basal, 24 h, PK04 Diversity Set, profiling panel (AID 1174). To be noted: higher = more signal, called active from +8 up or from −8 down.
In experiment [13] the target is Dihydroorotate dehydrogenase (quinone), mitochondrial (Plasmodium falciparum (isolate 3D7)) (UniProt Q08210). The experiment in a line: inhibition of P. falciparum DHODH – biochemical, C-terminal His tag, absorbance 600 nm, primary screen (AID 1175).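 Note: recombinant parasite enzyme with a five histidine tag at its C terminus.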 To be noted: PfDHODH enzyme, DCIP absorbance 600 nm; higher = more signal, called active from +8 up or from −8 down.
Chain of Dihydroorotate dehydrogenase (quinone), mitochondrial (Plasmodium falciparum (isolate 3D7)) (Q08210 whole entry, looked up): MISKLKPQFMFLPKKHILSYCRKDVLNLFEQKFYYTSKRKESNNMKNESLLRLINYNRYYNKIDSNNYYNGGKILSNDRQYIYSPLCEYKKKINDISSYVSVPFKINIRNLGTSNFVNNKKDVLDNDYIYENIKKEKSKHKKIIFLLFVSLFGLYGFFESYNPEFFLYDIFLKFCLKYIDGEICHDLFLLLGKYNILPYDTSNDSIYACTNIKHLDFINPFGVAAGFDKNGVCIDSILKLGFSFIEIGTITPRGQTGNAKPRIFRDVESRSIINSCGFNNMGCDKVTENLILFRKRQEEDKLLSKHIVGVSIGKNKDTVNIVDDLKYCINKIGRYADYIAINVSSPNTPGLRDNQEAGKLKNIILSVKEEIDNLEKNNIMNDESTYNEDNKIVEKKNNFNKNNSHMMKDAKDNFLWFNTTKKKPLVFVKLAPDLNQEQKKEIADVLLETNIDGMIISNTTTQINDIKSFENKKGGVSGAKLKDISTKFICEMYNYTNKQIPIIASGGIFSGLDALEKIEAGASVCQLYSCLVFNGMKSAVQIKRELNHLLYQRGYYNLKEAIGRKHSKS
The nature of experiment [14]: growth modulation of vineyard yeast isolate – strain RM11-1a, OD600, basal, 24 h, primary screen (AID 1177).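 Note: cultures grown under basal conditions with no added stressor.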 To be noted: S. cerevisiae RM11-1a growth, OD600, 24 h; higher = more signal, called active from +8 up or from −8 down.
Experiment [15] is described as follows: growth of efflux-deficient E. coli DRC39 – strain DRC39, OD650, 24 h, E. coli filamentation inducers, primary screen (AID 1178).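 Note: growth measured as culture turbidity by optical density at 650 nm.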 To be noted: E. coli DRC39 acrAB, higher = more signal, called active from +8 up or from −8 down.
The nature of experiment [16]: growth of efflux-deficient E. coli DRC39 – strain DRC39, OD650, 48 h, E. coli filamentation inducers, primary screen (AID 1179).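 Note: screen aims at cell division blockers that make cells filament.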 To be noted: E. coli DRC39 delta-acrAB growth, higher = more signal, called active from +8 up or from −8 down.
Experiment [17] in a line: viability profiling in RPMI8226 myeloma cells – cell-based, resazurin fluorescence, basal, 24 h, PK04 Diversity Set, profiling panel (AID 1180).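 Note: RPMI8826 multiple myeloma cell line at 5000 cells per well.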 To be noted: higher = more signal.
In experiment [18] the target is E3 ubiquitin-protein ligase XIAP (Homo sapiens) (UniProt P98170). The experiment in a line: small molecules binding XIAP protein – biophysical, small-molecule microarray, fluorescence 635 nm, primary screen (AID 1181).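 Note: score merges 667 nm emission and signal to noise over triplicate slides.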 To be noted: higher = more signal.
Chain of E3 ubiquitin-protein ligase XIAP (Homo sapiens) (P98170 whole entry, looked up, the tested form may be a part): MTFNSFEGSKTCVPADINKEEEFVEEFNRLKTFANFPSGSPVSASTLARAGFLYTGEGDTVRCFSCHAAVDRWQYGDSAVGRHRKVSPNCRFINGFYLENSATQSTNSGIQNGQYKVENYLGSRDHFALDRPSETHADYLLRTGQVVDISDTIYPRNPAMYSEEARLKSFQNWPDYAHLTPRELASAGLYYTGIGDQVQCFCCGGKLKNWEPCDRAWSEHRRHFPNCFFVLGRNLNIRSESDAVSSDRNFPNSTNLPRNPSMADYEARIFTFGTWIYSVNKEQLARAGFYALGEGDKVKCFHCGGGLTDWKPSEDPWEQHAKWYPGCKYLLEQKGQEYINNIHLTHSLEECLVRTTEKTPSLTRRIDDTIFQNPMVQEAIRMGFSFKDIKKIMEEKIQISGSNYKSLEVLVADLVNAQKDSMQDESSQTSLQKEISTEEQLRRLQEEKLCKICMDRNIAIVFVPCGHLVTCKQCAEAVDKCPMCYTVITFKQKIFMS
In experiment [19] the test system is XIP peptide (Xip251-270) binding. The experiment in a line: XIP fragment 251-270 binding compounds – biochemical, small-molecule microarray, fluorescence 635/667 nm, 0.1 µg/mL protein, primary screen (AID 1182). To be noted: fluorescent protein binding, 635 nm, higher = more signal, called active from +8 up or from −8 down.
For experiment [20], the system named is XIP peptide (Xip251-270). Put plainly: compounds binding XIP fragment 251-270 – biochemical, small-molecule microarray, fluorescence 635/667 nm, 0.5 µg/mL protein, primary screen (AID 1183). To be noted: fluorescence 635 nm, higher = more signal.

Turning to `CC(C)(C)OC(=O)CC[C@@]12N=C(c3ccc(OCCCO)cc3)O[C@@H]1c1ccccc1CN(Cc1ccccc1)C2=O`, the z-score in [1] was 1.52; in experiment [2] it was -1.46; in [3], -3.12; in experiment [4], -4.06; in [5], 0.528; in experiment [6] it was 0.547 (inactive). In addition, the z-score in experiment [7] is -1.2; in [8], -1.07; in [9] it was -0.624 (inactive); in experiment [10] it was -0.232; in experiment [11], 1.13 (inactive); in experiment [12], -3.4 (inactive). In addition, the z-score in experiment [14] was 3.15 (inactive); in experiment [15], 1.21 (inactive); in experiment [16], 0.199 (inactive); in experiment [17] it was -2.12. Besides, the composite z-score in experiment [13] was 0.714 (inactive); in [18], 0.286; in experiment [19], -0.127 (inactive); in [20] it was 0.687.
Turning to `CC(C)(C)OC(=O)CC[C@@]1(C(=O)N2CCOCC2)N=C(c2ccc(OCCCO)cc2)O[C@@H]1c1ccccc1`, the z-score in experiment [1] is 0.861; in [2], -0.215; in experiment [3], 0.317; in experiment [4], 0.414; in experiment [5], 0.652; in experiment [6] it was 1.08 (inactive). The z-score was -0.959 in [7]; 0.609 in experiment [8]; 1.6 (inactive) in experiment [9]; 0.957 in [10]; 0.0776 (inactive) in experiment [11]; 1.43 (inactive) in [12]. For the same molecule, the z-score in experiment [14] was 0.732 (inactive); in experiment [15] it was 2.19 (inactive); in [16], 0.869 (inactive); in [17] it was 1.53. Also, the composite z-score is 0.464 (inactive) in experiment [13], 0.105 in experiment [18], 1.6 (inactive) in experiment [19] and -0.326 in experiment [20].
Consider `CC(C)N1C(=O)c2ccccc2[C@@H](C(=O)NCc2ccccc2)[C@@H]1c1ccc(CO)cc1`, for which the z-score in [1] is 1.05; in experiment [2], -0.179; in experiment [3] it was -0.601; in experiment [4], 0.0541; in [5], 0.617; in experiment [6] it was -0.0455 (inactive). In addition, the z-score in experiment [7] was 0.115; in [8], -0.251; in experiment [9], 1.05 (inactive); in [10] it was 0.595; in experiment [11] it was 0.25 (inactive); in experiment [12] it was 1.51 (inactive). The z-score in [14] is 1.49 (inactive); in [15], 0.541 (inactive); in [16] it was 0.169 (inactive); in [17] it was 1.01. The composite z-score was 0.578 (inactive) in experiment [13], -0.0095 in experiment [18], 0.482 (inactive) in experiment [19] and -0.988 in experiment [20].
With `Cc1ccc(S[C@]2(C(=O)NC3CC3)CC(=O)N(Cc3ccccc3C(F)(F)F)[C@@H]2c2ccc(CO)cc2I)cc1`, the z-score was 0.421 in [1]; -0.4 in experiment [2]; -2.65 in [3]; -2.11 in experiment [4]; 1.44 in experiment [5]; 0.525 (inactive) in experiment [6]. In addition, the z-score in experiment [7] is -0.513; in experiment [8], -0.93; in [9], 0.149 (inactive); in [10], 0.436; in experiment [11], -8 (inactive); in experiment [12], -1.93 (inactive). Besides, the z-score in experiment [14] is -2.07 (inactive); in experiment [15] it was 0.413 (inactive); in experiment [16] it was 0.303 (inactive); in [17], -1.84. For the same molecule, the composite z-score is -2.6 (inactive) in experiment [13], -0.29 in [18], 0.0437 (inactive) in experiment [19] and -0.811 in experiment [20].

Source of the values: PubChem BioAssay.
